PubChem BioAssay
Calls of active or inactive are those of the source.

Assays:
[1] = A549 cell viability effects, profiling panel, calcein-AM fluorescence, 48 h, basal (AID 1162); details: higher = more signal
[2] = adipocyte viability effects, profiling panel, cell-based, 3T3-L1 adipocytes, calcein-AM fluorescence, 48 h, basal (AID 1163); details: 3T3-L1 adipocytes viability, higher = more signal
[3] = HepG2 cell viability effects, profiling panel, calcein-AM fluorescence, 48 h, basal (AID 1164); details: higher = more signal
[4] = MM1S cell viability effects, profiling panel, calcein-AM fluorescence, 48 h, basal (AID 1165); details: higher = more signal;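 note: viability of MM1S multiple myeloma cells under basal unstimulated conditions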
[5] = basal RPMI8226 viability, no added stimulus, profiling panel, cell-based, calcein-AM fluorescence, 48 h, PK04 Diversity Set (AID 1166); details: RPMI8226 myeloma viability, higher = more signal;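 note: cells grown under basal conditions without added stimulus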
[6] = basal HepG2 mitochondrial membrane potential changes, profiling panel, cell-based, JC-1 fluorescence, 24 h, 100 nL compound (AID 1167); details: higher = more signal
[7] = basal 3T3-L1 adipocyte mitochondrial potential changes, profiling panel, cell-based, JC-1 fluorescence, 3T3-L1 adipocytes, 24 h, 100 nL compound (AID 1168); details: JC-1 mitochondrial fluorescence, higher = more signal, called active from +8 up or from −8 down
[8] = basal RPMI8226 mitochondrial membrane potential changes, profiling panel, cell-based, JC-1 fluorescence, 24 h, 100 nL compound (AID 1169); details: RPMI8226 myeloma, JC-1 mitochondrial potential fluorescence, higher = more signal
[9] = basal MM1S mitochondrial membrane potential changes, profiling panel, cell-based, JC-1 fluorescence, 24 h, 100 nL compound (AID 1170); details: higher = more signal
[10] = A549 lung cancer cell viability effects, profiling panel, resazurin fluorescence, 24 h, PK04 Diversity Set (AID 1171); details: higher = more signal, called active from +8 up or from −8 down
Note: test concentration not given here.

| Structure (SMILES) | z-score [1] | z-score [2] | z-score [3] | z-score [4] | z-score [5] | z-score [6] | z-score [7] | z-score [8] | z-score [9] | z-score [10] |
| --- | --- | --- | --- | --- | --- | --- | --- | --- | --- | --- |
| O=C(NCCN1CCOCC1)[C@@H]1c2ccccc2C(=O)N(C2Cc3ccccc3C2)[C@H]1c1ccc(CO)cc1 | 2.31 | 1.58 | 2.01 | 0.578 | 1.35 | 4.03 | 0.894 (inactive) | -0.647 | 0.291 | 0.326 (inactive) |
| COCCOC(=O)N1C(=O)[C@@]2(c3cc(C#CCCO)ccc31)[C@H](C(=O)Nc1nc3ccccc3s1)[C@H]1C(=O)O[C@H](c3ccccc3)[C@H](c3ccccc3)N1[C@@H]2c1ccc(O)cc1 | -0.378 | 0.274 | 0.123 | 0.0566 | -2.06 | 0.248 | 0.15 (inactive) | -0.314 | -0.471 | 0.771 (inactive) |
| CCCN1C(=O)[C@@]2(Cc3ccccc31)N=C(c1ccc(OCCCO)cc1)O[C@H]2c1ccccc1 | -1.06 | 0.526 | -1.1 | -3.51 | -4.16 | -0.895 | 0.201 (inactive) | -1.16 | -0.502 | -1.11 (inactive) |
| [N-]=[N+]=Nc1ccccc1C[C@@]1(C(=O)N2CCOCC2)N=C(c2ccc(OCCCO)cc2)O[C@@H]1c1ccccc1 | 0.239 | -0.231 | 1.01 | -1.92 | -2.57 | 1.02 | 0.752 (inactive) | -1.23 | -0.324 | -1.07 (inactive) |
| C=CC[C@@]1(C(=O)NCCCOC)N=C(c2ccc(OCCCO)cc2)O[C@@H]1c1ccccc1 | 0.689 | 0.457 | 0.83 | 0.611 | 0.751 | -0.166 | 1.21 (inactive) | -0.323 | 0.193 | -0.706 (inactive) |
| COC(=O)[C@@]1(Cc2ccc(OC)cc2)[C@H]2c3cc(C(=O)N4CCCC4)n(CCc4c[nH]c5ccc(O)cc45)c3C[C@H]2CN1C(=O)c1ccccc1 | 1.06 | -0.226 | 0.8 | -0.927 | 0.305 | 0.873 | -0.793 (inactive) | -0.259 | -0.401 | 0.521 (inactive) |
| O=C1C2C=CC(C(O)c3ccco3)N(Nc3ccccc3F)C2C(=O)N1c1ccccc1 (stereo not given) | -0.356 | -0.912 | -0.0718 | -0.142 | 0.243 | -1.27 | -0.346 (inactive) | -0.201 | 0.128 | 0.279 (inactive) |
| COC(=O)[C@@]1(Cc2ccccc2)[C@H]2c3cc(C(=O)N(C)C)n(Cc4ccc(C)o4)c3C[C@H]2CN1C(=O)c1ccccc1 | -2.02 | 0.827 | -0.735 | -1.01 | -3.69 | 0.598 | -2.61 (inactive) | -0.951 | -1.88 | -1.42 (inactive) |
| CCOC(=O)C1=CC[C@@H](c2ccccc2)N(S(=O)(=O)c2ccc(C)cc2)[C@H]1c1ccccc1 | -0.84 | -1.5 | -0.634 | -1.79 | 0.229 | 1.61 | -1.29 (inactive) | -1.04 | -0.0355 | 1.44 (inactive) |
| O=C1O[C@@H](c2ccccc2)[C@@H](c2ccccc2)N2[C@@H](c3ccc(O)cc3)[C@]3(C(=O)Nc4ccc(C#CCCO)cc43)[C@@H](C(=O)N3CCN(c4ncccn4)CC3)[C@H]12 | -0.716 | -0.0773 | 0.0219 | 0.441 | 0.1 | -1.95 | -0.252 (inactive) | -0.681 | -0.425 | 0.378 (inactive) |
| NC(=O)[C@@]1(Cc2ccccc2)COC(c2ccc(OCCCO)cc2)=N1 | -0.291 | -0.0025 | 0.532 | 0.064 | -0.453 | -0.798 | -0.392 (inactive) | -0.759 | -0.172 | 0.138 (inactive) |
| CC(C)C(CO)N1C(=O)[C@@H]2C3C(=O)OCCC/C=C\[C@H]3OC23C=CCN(Cn2nnc4ccccc42)C(=O)[C@@H]13 (stereo not given in full) | 0.225 | 0.0251 | 0.0343 | 1 | -0.224 | -0.45 | -0.529 (inactive) | -0.0779 | -0.165 | 0.173 (inactive) |
| CC(C)C(CO)N1C(=O)[C@@H]2C3C(=O)OCCC/C=C\[C@H]3OC23C=CCN(c2ccc4ccccc4c2)C(=O)[C@@H]13 (stereo not given in full) | -0.0401 | -0.0738 | -0.131 | 0.292 | 0.457 | -0.0404 | -0.0718 (inactive) | 0.0134 | -0.332 | -0.525 (inactive) |
| C=C(C(=O)CC[C@H](OC(=O)c1ccccc1-c1ccccc1C(=O)O)c1cccc(OCCO)c1)C(C)C | -0.613 | 0.422 | -0.502 | -3.07 | -1.52 | -1.68 | -0.156 (inactive) | 0.248 | 0.618 | -0.701 (inactive) |
| COC(=O)[C@@]1(Cc2ccc(OC)cc2)[C@H]2c3cc(C(=O)N(C)C)n(Cc4ccc(C)o4)c3C[C@H]2CN1C(=O)c1ccccc1 | 0.774 | -0.0339 | 0.81 | -1.92 | -0.744 | 4.47 | -0.263 (inactive) | -0.939 | -3.01 | -0.21 (inactive) |
| CCOC(=O)[C@@H]1CCCCN1C(=O)C(=O)OC | -0.856 | -0.116 | 0.0129 | 0.143 | 0.13 | -0.684 | -0.603 (inactive) | -0.0109 | 0.0743 | -0.599 (inactive) |
